About 2,800 (6%) of roughly 47,000 compounds were called active. Cut-off read from the data, not from the text of the source: active = z-score above about 3 (passing the limit was not always enough); inactive = the rest. The sample as a whole holds a higher share of actives than the screen did.

Sequence of Endoribonuclease Dicer (Homo sapiens) (Q9UPY3 whole entry, looked up): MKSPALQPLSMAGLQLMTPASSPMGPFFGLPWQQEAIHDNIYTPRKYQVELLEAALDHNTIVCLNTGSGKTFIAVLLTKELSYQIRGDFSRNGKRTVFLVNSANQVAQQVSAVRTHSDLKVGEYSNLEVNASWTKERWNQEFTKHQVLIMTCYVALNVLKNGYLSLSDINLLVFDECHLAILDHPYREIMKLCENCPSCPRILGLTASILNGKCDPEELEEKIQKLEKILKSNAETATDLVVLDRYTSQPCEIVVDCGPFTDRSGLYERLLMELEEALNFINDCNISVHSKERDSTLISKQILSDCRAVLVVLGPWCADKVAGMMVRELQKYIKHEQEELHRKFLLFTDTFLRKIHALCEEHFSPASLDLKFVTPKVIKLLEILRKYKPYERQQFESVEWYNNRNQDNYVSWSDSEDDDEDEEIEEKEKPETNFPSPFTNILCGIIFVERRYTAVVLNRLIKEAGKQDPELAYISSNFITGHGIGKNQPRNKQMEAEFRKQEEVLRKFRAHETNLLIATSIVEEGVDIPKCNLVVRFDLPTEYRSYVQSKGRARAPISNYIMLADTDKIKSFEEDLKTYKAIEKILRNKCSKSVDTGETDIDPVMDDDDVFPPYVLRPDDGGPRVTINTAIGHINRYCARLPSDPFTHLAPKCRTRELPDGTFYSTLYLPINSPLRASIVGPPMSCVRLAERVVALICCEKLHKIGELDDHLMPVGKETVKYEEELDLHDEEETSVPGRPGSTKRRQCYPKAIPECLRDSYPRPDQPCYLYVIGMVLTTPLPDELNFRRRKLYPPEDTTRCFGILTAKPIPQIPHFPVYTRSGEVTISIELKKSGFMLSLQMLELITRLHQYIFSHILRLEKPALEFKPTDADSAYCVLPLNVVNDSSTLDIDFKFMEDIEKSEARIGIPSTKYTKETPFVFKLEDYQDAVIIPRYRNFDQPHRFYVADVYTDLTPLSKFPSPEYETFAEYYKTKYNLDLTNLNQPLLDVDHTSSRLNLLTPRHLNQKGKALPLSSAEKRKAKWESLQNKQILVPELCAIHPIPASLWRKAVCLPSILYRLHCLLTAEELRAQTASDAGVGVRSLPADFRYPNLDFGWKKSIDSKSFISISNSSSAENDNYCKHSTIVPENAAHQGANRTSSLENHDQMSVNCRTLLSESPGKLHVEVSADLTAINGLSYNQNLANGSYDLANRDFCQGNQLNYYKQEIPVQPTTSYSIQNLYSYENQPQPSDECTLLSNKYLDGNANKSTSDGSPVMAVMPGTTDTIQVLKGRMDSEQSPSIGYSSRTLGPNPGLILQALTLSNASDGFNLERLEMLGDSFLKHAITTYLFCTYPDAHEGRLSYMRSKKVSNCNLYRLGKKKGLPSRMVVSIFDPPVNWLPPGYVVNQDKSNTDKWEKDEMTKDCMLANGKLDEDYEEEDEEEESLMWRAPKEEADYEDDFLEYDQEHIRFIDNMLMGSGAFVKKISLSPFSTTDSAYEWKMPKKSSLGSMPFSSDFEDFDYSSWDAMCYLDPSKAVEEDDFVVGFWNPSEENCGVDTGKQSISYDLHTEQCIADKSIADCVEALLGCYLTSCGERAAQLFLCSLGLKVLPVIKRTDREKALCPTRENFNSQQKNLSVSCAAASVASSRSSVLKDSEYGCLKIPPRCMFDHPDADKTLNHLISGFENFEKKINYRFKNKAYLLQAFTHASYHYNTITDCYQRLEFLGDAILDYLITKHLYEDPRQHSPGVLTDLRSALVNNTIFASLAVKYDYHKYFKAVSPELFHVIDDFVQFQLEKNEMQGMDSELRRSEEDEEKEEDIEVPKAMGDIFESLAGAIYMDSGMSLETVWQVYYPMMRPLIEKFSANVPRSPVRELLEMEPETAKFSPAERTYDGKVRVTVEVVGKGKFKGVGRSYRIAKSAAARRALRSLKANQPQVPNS

The test has as its target Endoribonuclease Dicer (Homo sapiens) (UniProt Q9UPY3). Briefly: Dicer cleavage of pre-miR-21 blockers – biochemical, cat-ELCCA, chemiluminescence, primary screen (AID 1347074).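 Note: plate controls were vehicle for no effect and no enzyme for full effect; higher signal means more uncleaved substrate so more Dicer inhibition.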 Particulars: cat-ELCCA pre-miR-21 Dicer processing, at 25 µM, stronger effect = higher value.
Turning to `CC1(C)Cc2c(C#N)c(SCc3nc4ccccc4[nH]3)nc(N3CCOCC3)c2CO1`, the z-score is -1.2 (inactive). As to `O=C(Nc1cccc(Br)c1)c1csc2c1CCCC2`, the z-score is 5.59 (active).

As for `CN1CCc2c(sc3c2C(=O)NC(c2ccc(Br)cc2)N3)C1` (configuration not stated), the z-score is -0.13 (inactive). For `CC1(C)CC(=O)C=C(Nc2ccccc2)C1` the value was 2.68 (inactive); for `Cc1[nH]n(C)c(=O)c1C(=O)c1c(-c2c(Cl)cccc2Cl)noc1C`, -0.59 (inactive); for `CCOC(=O)C(C)Oc1ccc2c(=O)c(-c3ccc(OC)c(OC)c3)c(C(F)(F)F)oc2c1` (configuration not stated), 0.03 (inactive). For `CCCOc1ccc(N2C(=O)CC(N3CCC(C)CC3)C2=O)cc1` (configuration not stated) the value was 1.2 (inactive); for `Cn1c(-c2ccccc2)cnc1NCc1c(F)cccc1Cl`, 2.86 (inactive); for `Nc1cccc(CCc2nc3ccccc3[nH]2)c1`, 1.56 (inactive).

For the compound `O=C1C2=C(Nc3[nH]c(=O)[nH]c(=O)c3C2c2ccc(F)cc2)c2ccccc21` (configuration not stated), the z-score is -3.54 (inactive). Consider `Cc1cc(C)c2oc(-c3ccc(C)c(NC(=O)C(C)C)c3)nc2c1`, for which the z-score is 0.37 (inactive). `O=S(=O)(c1cccc(-c2cn3cccnc3n2)c1)N1CCCC1`: the z-score was 0.36 (inactive). For `COc1cc2c(cc1OC)C(C)N(Cc1cc(C)c(O)c(C)c1)CC2` (configuration not stated), the z-score is -0.23 (inactive). In the case of `C=CCn1c(SCc2nc3ccccc3[nH]2)nnc1-c1ccccc1` it was 4.03 (active). Consider `COc1ccc(-n2ncc(C(=O)NCc3c(Cl)cccc3Oc3ccccc3)c2C)cc1`, for which the z-score is -2.95 (inactive). As to `Cc1noc(C)c1S(=O)(=O)N(C)C1CCCCC1`, the z-score was 0.73 (inactive). In the case of `CCCc1cc(-c2n[nH]c(C)c2-c2ccc3c(c2)OCCO3)c(O)cc1O` it was 7.51 (active). Take `Cc1nc(N/N=C2\CCCc3ccccc32)sc1C`: the z-score was 0.78 (inactive). In the case of `COC(=O)c1c(NC(=O)CCCOc2ccc(Cl)cc2)sc2c1CCCC2`, the z-score was 4.01 (active). With `Cc1cc(=O)[nH]c(SCc2ccc(Cl)cc2)n1`, the z-score is 0.25 (inactive).

Regarding `Cc1cc(C)c2c(-n3cccc3)c(C(=O)c3ccc(Cl)cc3)sc2n1`, the z-score was -2.32 (inactive).

Consider `Cc1nn(-c2ccc(N3CCOCC3)nn2)c(=O)c2ccccc12`, for which the z-score is -0.81 (inactive). `CCCC1c2ccsc2CCN1C(=S)Nc1ccccc1C(=O)OC` (configuration not stated): the z-score was -0.25 (inactive). For `Cc1ccc2nc(-c3cccnc3)[nH]c2c1`, the z-score is -0.74 (inactive). For `CSC(=NCc1ccco1)Nc1ccc(Cl)cc1` the value was 2.16 (inactive). `Nc1cc(=O)[nH]c(SCC(=O)Nc2ccccc2F)n1`: the z-score was 1.47 (inactive).

With `Cc1ccc2c(c1)sc1ncc(NC(=O)c3ccc(C(C)(C)C)cc3)c(=O)n12`, the z-score was -1.01 (inactive). For `COC(OC)c1nc(SCc2ccc(Cl)cc2)ncc1C(=O)O`, the z-score was -1.32 (inactive). For the compound `O=C(Nc1sc2c(c1C(=O)O)CCCC2)c1cc2ccccc2o1`, the z-score was 0.75 (inactive). Turning to `Cc1ccc(S(=O)(=O)Nc2ccc3ncccc3c2)cc1`, the z-score was 0.32 (inactive). As to `Cc1oc2cc(Br)c(O)cc2c1C(=O)OC(C)C`, the z-score is 3.81 (active). In the case of `FC(F)(F)c1cc(Cl)c2ncc(-c3ccc(Cl)c(Cl)c3)nc2c1`, the z-score is 1.2 (inactive). In the case of `CC(C)(C)NC(=S)Nc1ccc(F)c(Cl)c1`, the z-score is 16.8 (inactive). For the compound `O=C1C(=O)N(CCCN2CCOCC2)C(c2ccco2)/C1=C(\O)c1ccc(F)cc1` (configuration not stated), the z-score was 2.92 (inactive). In the case of `C1=C(c2cccs2)CC(c2cccs2)=NN=C1c1cccs1`, the z-score was 3.06 (active). Take `CC(C)NC(=O)NNc1cc(N(C)C)c(C#N)c(N(C)C)n1`: the z-score was -3.01 (inactive). In the case of `CCOC(=O)c1cc(CC)sc1NC(=O)c1cccc(C(F)(F)F)c1`, the z-score was 0.82 (inactive). With `COc1cccc(/C=N/NC(=O)c2cc(C)nc3ccc(Br)cc23)c1O`, the z-score was 2.93 (inactive). Take `c1ccc(CN2CCN(Cc3cn[nH]c3-c3ccccc3)CC2)cc1`: the z-score is -2.57 (inactive). In the case of `Nc1n[nH]c2c1CSc1ccc(Cl)cc1-2` it was -4.16 (inactive). In the case of `Cc1ccc(N=C2SC3(CC3)C(=O)N2c2ccc(C)cc2)cc1`, the z-score is 0.49 (inactive). As for `CCn1c(CSc2nc(-c3ccc(Cl)cc3)cn2-c2ccc(C)cc2)n[nH]c1=S`, the z-score was 5.38 (active). For the compound `C=CCOc1ccc2c(=O)cc(C(=O)OCC)oc2c1`, the z-score is -0.35 (inactive). In the case of `CC(=O)Oc1cc2c(C(=O)N3CCN(c4ccccc4)CC3)c(C)oc2c2ccccc12` it was 3.08 (active); in that of `Cn1c(-c2ccccc2)nc2c(c1=O)C1(CCCCC1)Cc1ccccc1-2`, -0.41 (inactive); in that of `CCOC(=O)CSC(=NC)NNC(=O)c1c(C)nc2cc(C)ccn12`, -0.21 (inactive). In the case of `CCOc1ccc(-c2cc(O)cc3sc(=O)oc23)cc1`, the z-score was 5.74 (active). Consider `O=C1c2cccc3cc(Br)cc(c23)C(=O)N1CCO`, for which the z-score is 2.14 (inactive). Consider `CCCCSc1nnc2c(n1)OC=Nc1ccc(Br)cc1-2`, for which the z-score was 1.93 (inactive). Turning to `CCn1c2c(c(=O)[nH]c1=O)C(c1ccccc1OC)C1=C(N2)c2ccccc2C1=O` (configuration not stated), the z-score was 2.33 (inactive). `O=C(CSc1nc2ccccc2nc1N1CCCC1)NCc1cccs1`: the z-score is 3.04 (active). Consider `COc1ccccc1N1CCN(S(=O)(=O)c2ccc(Br)cc2)CC1`, for which the z-score was 1.29 (inactive). As to `Cc1ccc(-c2cn3cc(C)ccc3n2)cc1`, the z-score was -0.35 (inactive). `CCOC(=O)/C(C#N)=C/Nc1ccc(OC)c(C(=O)OC)c1OC`: the z-score was -2.66 (inactive). In the case of `COc1cccc2c1OC(c1ccccc1F)N1N=C(c3ccccc3O)CC21` (configuration not stated), the z-score was 5.58 (active). For the compound `N#Cc1sc(SCc2ccccc2)c2c1CC(c1ccccc1)CC2=O` (configuration not stated), the z-score is 0.58 (inactive).

Consider `CCCc1cc(=O)n2[nH]c(SCc3ccccc3)nc2n1`, for which the z-score is 0.14 (inactive).

Source of the values: PubChem BioAssay AID1347074 (Center for Chemical Genomics, University of Michigan, 2019).
